PubChem BioAssay AID1851 (National Center for Advancing Translational Sciences (NCATS), 2009)
The whole screen tested about 16,000 compounds, of which about 5,700 (36%) were called active. Another 24% or so got no clear call; they are omitted. The call rests on the fitted dose curve; in most records, active means well fitted curve in the direction sought with a large enough effect; inconclusive means small, poorly fitted or top-dose-only effect, or effect the other way; inactive means no such curve, though single readings can be large or run the other way. The list shows a part of the results.

Each compound was assayed against Cytochrome P450 1A2 (Homo sapiens) (UniProt P05177) (assay: Cytochrome panel assay with activity outcomes). Conditions: recombinant CYP, pro-luciferin dealkylation, luminescence, p450-cyp1a2; series mostly up to 57.1 µM; activity, negative = inhibition: at the top concentration.
On the % scale 0 is the no-effect control and ±100 the full control effect.

Cytochrome P450 1A2 (Homo sapiens), sequence (P05177 whole entry, looked up): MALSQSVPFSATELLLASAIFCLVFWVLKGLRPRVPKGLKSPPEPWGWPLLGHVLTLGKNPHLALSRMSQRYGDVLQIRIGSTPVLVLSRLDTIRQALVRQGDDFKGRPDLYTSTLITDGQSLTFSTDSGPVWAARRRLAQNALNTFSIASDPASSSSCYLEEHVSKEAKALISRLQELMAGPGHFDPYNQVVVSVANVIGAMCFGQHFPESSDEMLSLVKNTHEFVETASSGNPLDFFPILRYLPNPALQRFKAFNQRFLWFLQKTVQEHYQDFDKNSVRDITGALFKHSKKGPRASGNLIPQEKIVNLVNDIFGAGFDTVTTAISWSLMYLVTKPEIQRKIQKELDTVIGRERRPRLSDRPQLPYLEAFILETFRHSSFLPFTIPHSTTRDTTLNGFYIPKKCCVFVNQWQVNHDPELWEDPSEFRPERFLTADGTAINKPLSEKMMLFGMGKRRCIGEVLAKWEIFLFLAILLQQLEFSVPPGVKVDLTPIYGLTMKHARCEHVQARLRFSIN

SMILES	AC50	activity, negative = inhibition
NC(N)=NC(N)=Nc1cccc(Cl)c1	inactive	–
Cc1ccc(S(=O)(=O)N2CCN(C(=O)C3COc4ccccc4O3)CC2)cc1C (stereo not given)	–	-49% (inactive)
Oc1ccccc1CNn1cnnc1	–	-6.12% (inactive)
COc1ccc(-c2c(C)oc3c(CN4CCN(CCO)CC4)c(O)ccc3c2=O)cc1OC	–	-11.4% (inactive)
COc1ccccc1-c1cc(NCc2cccs2)ncn1	1.58 µM (active)	–
COc1ccc(C(=O)N2CCCCC2)cc1S(=O)(=O)Nc1ccccc1	–	-28% (inactive)
C/C(=N/Nc1nc(C)cc(=O)[nH]1)C(=O)O	–	-8.18% [at 11.4 µM] (inactive)
COc1cc(NC(=O)Cc2c(C(=O)O)[nH]c3ccccc23)cc(OC)c1OC	–	-4.11% (inactive)
Oc1c(CN2CCOCC2)ccc(CN2CCOCC2)c1O	–	-11.9% [at 2.29 µM] (inactive)
CCCCCCCOC1(c2ccccc2)OC(=O)c2ccccc21 (stereo not given)	–	-19.2% (inactive)
CCOc1ccc(C(=O)Nc2cnn(Cc3ccc(Cl)c(Cl)c3)c2)cc1	10 µM (active)	–
CSc1cc2c(cc1C(F)(F)F)N(C(=O)Nc1cccnc1)CC2	0.000794 µM (active)	–
CCC(=O)NNc1cc(=O)c2c(=O)n(C)c(=O)n(C)c2[nH]1	2.82 µM (active)	–
Cc1ccc2c(c1)N(CCC(=O)NCc1ccc3c(c1)OCO3)C(=O)CO2	15.8 µM (active)	–
COCCN(C(=O)Nc1ccc(OC)cc1OC)C1CCN(C(C)=O)CC1	–	-16.2% (inactive)
Cc1cc(CNC(=O)[C@@H]2C[C@H]2[C@@H](NP(=O)(c2ccccc2)c2ccccc2)c2ccccc2)nn1C	–	-17.4% (inactive)
CC(C)[C@]1(Cl)CC[C@@H]2[C@]3(C)CCC[C@@](C)(C(=O)O)[C@H]3C[C@H](Cl)[C@@]2(Cl)[C@H]1Cl	–	-13% [at 11.4 µM] (inactive)
COc1cc(CNCc2ccccn2)ccc1OCc1ccc(Cl)cc1Cl	0.316 µM (active)	–
COC(=O)C1CC1C(NC(=O)[C@H]1CCCCN1)c1ccccc1 (stereo not given in full)	–	-23.3% (inactive)
CC(=O)c1cn(CCCCCCCCCCn2cc(C(C)=O)c(=O)[nH]c2=O)c(=O)[nH]c1=O	–	7% (inactive)
C#CCCCO/N=C1/C[C@@H](O)[C@@H](O)[C@@H]2[C@@H]3C(=O)N([C@@H](C)c4ccccc4)C(=O)[C@H]3CC[C@@H]12	–	-1.14% [at 11.4 µM] (inactive)
Cn1cnc([N+](=O)[O-])c1SCC(=O)O	–	-9.68% [at 11.4 µM] (inactive)
N#Cc1cccc(-c2nccc(NCc3cccs3)n2)c1	0.251 µM (active)	–
COc1ccc(-n2c(=O)c(-c3cn(C)c4ccccc34)nc3cnc(OC)nc32)cc1	–	-22% (inactive)

SMILES	AC50	activity, negative = inhibition
CCc1c(C)nc2ncnn2c1NCCc1ccc(OC)cc1	15.8 µM (active)	–
COc1ccccc1-c1cncnc1NCc1cccnc1	6.31 µM (active)	–
NC(=O)c1csc(-c2ccc(CO)o2)n1	–	-13.1% [at 11.4 µM] (inactive)
COc1ccc(CCC(C)Nc2cccc(F)c2)cc1 (stereo not given)	3.55 µM (active)	–
COC(=O)CSc1cc(C(F)(F)F)nc(-c2ccccn2)n1	0.708 µM (active)	–
Cc1cc(C2C(C#N)=C(N)OC3=C2C(=O)CC(C)(C)C3)c(C)s1 (stereo not given)	–	-13% (inactive)
Cc1ccc(-n2c(C)cc(C(=O)CSc3n[nH]c(N)n3)c2C)cc1	–	-12.6% (inactive)
CNC(=O)[C@@H]1O[C@@H](n2cnc3c(NCc4cccc(I)c4)ncnc32)[C@H](O)[C@@H]1O	–	-16.4% (inactive)
CCn1c(-c2nonc2NC(=O)c2ccccc2)nc2ccccc21	0.891 µM (active)	–
O=c1c2ccccc2c(-c2ccc(Br)cc2)nn1Cc1ccccc1	2.82 µM (active)	–
CCOC(=O)c1cccc(NC(=O)COc2ccc([N+](=O)[O-])cc2)c1	12.6 µM (active)	–
CN(C)CCCCN1CCc2c(n(C)c3ccccc23)C1=O	–	-14.1% [at 2.29 µM] (inactive)
C[N+]1(CCCC[N+]2(C)CCCCCCC2)CCCCCCC1	–	-10.4% [at 2.29 µM] (inactive)
CCOC(=O)C1=C(N)n2c(s/c(=C\c3ccco3)c2=O)=C(C(=O)OCC)C1c1ccco1 (stereo not given)	–	-56% (inactive)
CCCCNC(=O)C1C2C=CC3(CN(Cc4ccccc4Cl)C(=O)C13)O2 (stereo not given)	–	-27% (inactive)
Clc1ccccc1-c1nc(N2CCNCC2)c2ccccc2n1	2.51 µM (active)	–
COc1ccc2c(c1)C(c1ccc([N+](=O)[O-])cc1)=NNC(c1ccco1)=N2	5.01 µM (active)	–
CC(=O)Nc1ccc(N2CCCCC2)cc1	14.1 µM (active)	–
CN1CCN(c2ncnc3ccc(-c4ccccc4C#N)cc23)CC1	3.16 µM (active)	–
COc1ccc(CN2C(=O)c3ccccc3C(/C=N\OCc3ccc(F)cc3)C2=O)cc1 (stereo not given)	12.6 µM (active)	–
O=C(O)[C@@H]1CCCN1Cc1c[nH]c2ccccc12	–	-13.1% [at 11.4 µM] (inactive)
CCSc1nnc(-c2ccc(Cl)cc2)c2ccccc12	7.08 µM (active)	–
O=C(Cc1ccc(Cl)cc1)N1CCN(C(=O)c2ccco2)CC1	–	-13.2% (inactive)
CC(C)CN1CCCC2(CCN(C(=O)c3cccn3C)CC2)C1	–	12.9% (inactive)

SMILES	AC50	activity, negative = inhibition
CCS(=O)(=O)NCCc1cc2ccc(C)cc2[nH]c1=O	20 µM (active)	–
Cn1c(-c2ccc3c(c2)OCO3)cc(=O)c2ccccc21	5.01 µM (active)	–
COC(=O)c1ccc(NC(=O)c2ccccc2NS(=O)(=O)c2ccccc2)cc1	–	-26.7% (inactive)
O=C(COc1ccc([N+](=O)[O-])cc1)Nc1ccc(C(=O)NCc2cccnc2)cc1	–	-14.6% (inactive)
CC(=O)N(CC(=O)O)c1ccccc1C(=O)O	–	1.47% (inactive)
O=C(O)c1cc2c(o1)CCC/C2=N\O	–	-4.91% (inactive)
COc1ccc(NS(=O)(=O)c2ccc(I)cc2)cc1N1CCN(C)CC1	–	5.42% (inactive)
Cc1cc2nc3[nH]c4c(Cl)cc(Cl)cc4c3nc2cc1C	0.631 µM (active)	–
CN1CCc2nc(N)nc(-c3nc(N)nc4c3CN(C)CC4)c2C1	–	-3.87% [at 2.29 µM] (inactive)
Cn1cccc1C(=O)N1CCC2(CCCN(Cc3ccccc3)C2)CC1	–	-2.19% (inactive)
O=C(Cc1cccs1)N1CCC(c2nc3c(nnn3Cc3ccccc3Cl)c(=O)[nH]2)CC1	6.31 µM (active)	–
Cc1cc2cccc(C)c2nc1SCC(=O)N(C)c1nc(-c2ccccc2)cs1	–	-13.1% (inactive)
Cc1ccccc1NC(=S)NN1CCN(C)CC1	–	-4.46% (inactive)
O=C(CCN1C(=O)c2cccc3cccc(c23)C1=O)N1CCN(Cc2ccc3c(c2)OCO3)CC1	–	-23.1% (inactive)
Cc1ccc(S(=O)(=O)NCCn2c(C)cc3ccccc32)cc1	15.8 µM (active)	–
CN1C(=O)C(CC(N)=O)N(NC(=O)c2ccc(Cl)cc2)C1=S (stereo not given)	–	-4.34% (inactive)
CCc1ccc2c(c1)c(N=NC1=NC(=O)CS1)c(O)n2CC	1.41 µM (active)	–
O=S1(=O)N[C@H]2CC[C@@H]3NS(=O)(=O)N[C@H]4CC[C@H](N1)N4S(=O)(=O)N23	–	2.05% [at 11.4 µM] (inactive)
Cc1ccc(S(=O)(=O)Nc2nc3ccccc3nc2N2CCc3ccccc3C2)cc1	22.4 µM (active)	–
CCOc1ccc(CSC(CC(=O)O)C(=O)O)cc1 (stereo not given)	–	-24.2% (inactive)
CN(C)c1ccc(-c2cncnc2NCc2ccccc2)cc1	1 µM (active)	–
COC(=O)c1c(NC(=O)CC2Nc3ccccc3NC2=O)sc(C)c1C (stereo not given)	10 µM (active)	–
COc1ccccc1CNCCCCCCNCCCCCCCCNCCCCCCNCc1ccccc1OC	–	0.168% (inactive)
NC(=NCCC[C@H](N)C(=O)O)NO	–	-1.24% (inactive)

SMILES	AC50	activity, negative = inhibition
CS(=O)(=O)Nc1cccc(-c2cncnc2Nc2ccc(F)cc2)c1	5.01 µM (active)	–
NC(=S)Nc1ccc(Oc2ccc(NC(N)=S)cc2)cc1	–	4.24% (inactive)
Cc1cc(C(C)(C)C)c(OCCCN2CCOCC2)c(C(C)(C)C)c1	–	-17.7% [at 2.29 µM] (inactive)
COc1ccc2[nH]cc(CCNc3nc(-c4ccoc4)nc4ccccc34)c2c1	0.398 µM (active)	–
O=S(=O)(c1ccccc1)c1cnc(-c2cccnc2)nc1-c1ccc(Cl)cc1Cl	8.91 µM (active)	–
CCCC(=O)Nc1ccc(C(=O)NNC(=S)NC(=O)c2cccs2)cc1	–	3.27% (inactive)
O=C(Nc1ccc2c(c1)OCCO2)c1cc2sccc2n1Cc1ccc(F)cc1	4.47 µM (active)	–
N#Cc1cccc(-c2nccc(NCc3cccnc3)n2)c1	0.251 µM (active)	–
COc1cccc(-c2nccc(NCc3ccccc3OC)n2)c1	1.26 µM (active)	–
C[n+]1cccc(CNC(=O)/C=N/O)c1	–	1.69% (inactive)
COc1ccc(NC(=O)CCNS(=O)(=O)c2ccc3c(c2)CCC(=O)N3)cc1	–	0.443% (inactive)
COc1ccc(NC(=O)N2CC3(CCN(C(=O)c4cccn4C)CC3)C2)cc1	–	-1.16% (inactive)
Cc1cc2nc(CCN(C(=S)NCC(C)C)C3CCCC3)[nH]c2cc1C	3.16 µM (active)	–
Cc1ccc[n+](CC(=O)c2cc3ccccc3oc2=O)c1	–	6.85% (inactive)
COc1ccc2cc3cc(C(=O)NCCN4CCN(c5ccccc5F)CC4)oc3nc2c1	15.8 µM (active)	–
CN(CCc1ccccn1)c1ccc2c(c1)C(=O)c1ccccc1-2	0.158 µM (active)	–
Cc1cccc(CNc2ccnc(-c3ccccc3Cl)n2)c1	1.58 µM (active)	–
COc1c(O[C@H]2O[C@@H](CO)[C@@H](O)[C@@H](O)[C@@H]2O)cc2c(c1OC)-c1ccc(SC)c(=O)cc1[C@H](NC(C)=O)CC2	–	-16.7% [at 25.6 µM] (inactive)
CC(=O)c1cccc(NC(=O)CCC2CCCC2)c1	3.55 µM (active)	–
COc1ccc(NC(=O)CSc2nnc(CNC(=O)c3ccco3)n2-c2ccccc2OC)cc1	–	-12.4% (inactive)
c1ccc2c(NCCN3CCOCC3)nc(-c3ccoc3)nc2c1	5.01 µM (active)	–
Nc1nc(N)c2[nH]cnc2n1 (tested in a mixture with another compound)	–	-5.45% [at 2.29 µM] (inactive)
Oc1cc2c(cc1O)CN(C(=S)NCCc1ccc(Cl)cc1)CCC2	20 µM (active)	–
